Laboratory results taken from PubChem BioAssay (NCI).
Compounds without any hit were thinned out: in the full panel of roughly 79,000, 15% have a hit. The source made the active and inactive calls. Rule as the data show it: active = growth inhibition above about 70%; inactive = the rest.

What was measured:
[1] = NCI Yeast Anticancer Drug Screen. Data for the rad52 strain (AID 147);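 also: 0% = growth of vehicle-treated control cultures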; details: S. cerevisiae rad52 mutant growth inhibition, active compounds read high
Outline: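 Inhibition of yeast growth, referenced to vehicle controls, was the measured output for a strain with defective DNA damage repair.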

[2] = NCI Yeast Anticancer Drug Screen. Data for the wt1 strain (AID 149);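 also: 0% = growth of vehicle-treated wt1 cultures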; details: S. cerevisiae wt1 strain (SPY 50644) growth inhibition, active compounds read high
Outline: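 Readout: yeast growth inhibition, normalised to vehicle controls, in the wt1 strain exposed to test compounds.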

[3] = NCI Yeast Anticancer Drug Screen. Data for the rad50EPP+ strain (AID 151);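 also: 0% = growth of vehicle-treated control cultures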; details: S. cerevisiae rad50 mutant strain, active compounds read high
Outline: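 Genetically defined yeast (rad50EPP+, DNA damage repair alteration) is grown with compound, and inhibition of growth is expressed relative to vehicle-treated controls.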

[4] = NCI Yeast Anticancer Drug Screen. Data for the rad50 strain (AID 155);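 also: 0% = growth of vehicle-only cultures of the same strain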; details: S. cerevisiae rad50 strain growth inhibition, active compounds read high
Outline: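 Compounds were tested on a yeast strain with an engineered DNA damage repair alteration; the reported value is growth inhibition normalised to vehicle treatment.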

[5] = NCI Yeast Anticancer Drug Screen. Data for the mec2-1 strain (AID 157); details: S. cerevisiae mec2-1 strain, active compounds read high
Outline: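 Each compound was tested on mec2-1 yeast, a strain altered in DNA damage repair or cell cycle control. Growth inhibition is reported relative to vehicle.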

[6] = NCI Yeast Anticancer Drug Screen. Data for the rad14 strain (AID 159);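 also: 0% = growth of vehicle-treated control cultures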; details: S. cerevisiae rad14 strain growth inhibition, active compounds read high
Outline: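 Compound-treated yeast with a defined DNA-repair lesion; growth inhibition normalised to vehicle-treated cultures.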

[7] = NCI Yeast Anticancer Drug Screen. Data for the sgs1 mgt1 strain (AID 161);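 also: 0% = growth of cultures given vehicle only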; details: S. cerevisiae sgs1 mgt1 strain, active compounds read high
Outline: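 Mutant yeast exposed to compound; growth scored against vehicle-only wells.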

[8] = NCI Yeast Anticancer Drug Screen. Data for the CLN2oe strain (AID 163);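 also: 0% = growth of vehicle-only control cultures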; details: S. cerevisiae CLN2oe strain, active compounds read high
Outline: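 First, the altered yeast strain was treated with each compound; second, its growth was measured; finally, inhibition was derived by comparison with vehicle controls.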

[9] = NCI Yeast Anticancer Drug Screen. Data for the cln2 rad14 strain (AID 165);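 also: 0% = growth equal to vehicle treated cultures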; details: S. cerevisiae cln2 rad14 strain, active compounds read high
Outline: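 Test compounds were added to cln2 rad14 yeast cultures; inhibition of growth was then determined by comparison with vehicle treatment.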

[10] = NCI Yeast Anticancer Drug Screen. Data for the bub3 strain (AID 167); details: S. cerevisiae bub3 mutant strain, active compounds read high
Outline: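 Growth of a checkpoint-deficient yeast mutant is measured after compound exposure. Values represent inhibition relative to vehicle.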

[11] = NCI Yeast Anticancer Drug Screen. Data for the wt2 strain (AID 169);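 also: 0% = growth of vehicle-treated yeast cultures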; details: S. cerevisiae wt2 strain growth inhibition, active compounds read high
Outline: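 The panel's yeast strains carry defined changes in DNA repair or cell cycle genes. Each strain is grown with compound, and growth loss is scored relative to vehicle.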

[12] = NCI Yeast Anticancer Drug Screen. Data for the mlh1 strain (AID 171);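 also: 0% = growth of vehicle-treated control cultures of the same strain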; details: S. cerevisiae mlh1 strain growth inhibition, active compounds read high
Outline: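 Inhibition values reflect reduced yeast growth in the presence of compound, referenced to vehicle controls, using a strain chosen for its alteration in DNA repair or cell cycle control.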

[13] = NCI Yeast Anticancer Drug Screen. Data for the sgs1 strain (AID 173);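 also: 0% = growth of vehicle-only control cultures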; details: S. cerevisiae sgs1 mutant, active compounds read high
Outline: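 Vehicle-treated cultures served as reference for growth inhibition of a yeast strain altered in DNA damage repair or cell cycle control after compound exposure.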

[14] = NCI Yeast Anticancer Drug Screen. Data for the mlh1 rad18 strain (AID 175); details: S. cerevisiae mlh1 rad18 strain growth inhibition, active compounds read high
Outline: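 Inhibition values reflect reduced growth of mutant yeast versus vehicle-treated controls following compound exposure; the mutations affect DNA damage repair.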

[15] = NCI Yeast Anticancer Drug Screen. Data for the rad18 strain (AID 177); details: S. cerevisiae rad18 mutant growth inhibition, active compounds read high
Outline: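 Steps: expose repair-mutant yeast to compound; measure growth; express as inhibition relative to vehicle control.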

[16] = NCI Yeast Anticancer Drug Screen. Data for the mgt1 strain (AID 153); details: S. cerevisiae mgt1 mutant growth inhibition, active compounds read high
Outline: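 In the mgt1 strain, test compounds were added and growth inhibition was determined relative to vehicle-treated controls.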

[17] = at 5.0 µM (retest, dose inferred, filed as 0.5)
[18] = at 50.0 µM (retest, dose inferred, filed as 5.0)

Measured: growth inhibition

CC(=O)c1ccc(NCN2C(=O)c3ccccc3C2=O)cc1
inactive: [1]; at 1.2 µM -31% | [1]; at 3.7 µM -8% | [1]; at 11.0 µM 28% | [2]; at 1.2 µM -51% | [2]; at 3.7 µM -41% | [2]; at 11.0 µM -36% | [2]; at 33.0 µM 66% | [3]; at 1.2 µM -17% | [3]; at 3.7 µM -32% | [3]; at 11.0 µM 6% | [4]; at 1.2 µM -20% | [4]; at 3.7 µM -12% | [4]; [17] 42% | [4]; at 11.0 µM 55% | [5]; at 1.2 µM -8% | [5]; at 3.7 µM -30% | [5]; [17] 51% | [5]; at 11.0 µM 16% | [6]; at 1.2 µM -50% | [6]; at 3.7 µM -39% | [6]; at 11.0 µM -19% | [6]; at 33.0 µM 66% | [7]; [17] 7% | [7]; [18] 25% | [8]; at 1.2 µM -19% | [8]; at 3.7 µM -32% | [8]; at 11.0 µM -31% | [8]; at 33.0 µM 53% | [9]; [17] 48% | [9]; [18] 35% | [10]; at 1.2 µM -15% | [10]; at 3.7 µM -2% | [10]; [17] 34% | [10]; at 11.0 µM 22% | [10]; [18] 42% | [11]; at 1.2 µM -49% | [11]; at 3.7 µM -36% | [11]; at 11.0 µM -15% | [11]; at 33.0 µM 64% | [12]; at 1.2 µM -44% | [12]; at 3.7 µM -48% | [12]; at 11.0 µM 6% | [12]; at 33.0 µM 68% | [13]; at 1.2 µM -25% | [13]; at 3.7 µM -28% | [13]; at 11.0 µM -13% | [14]; [17] 36% | [15]; at 1.2 µM -36% | [15]; at 3.7 µM -21% | [15]; at 11.0 µM 47%
active: [1]; at 33.0 µM 84% | [1]; at 100.0 µM 92% | [2]; at 100.0 µM 89% | [3]; at 33.0 µM 70% | [3]; at 100.0 µM 90% | [4]; at 33.0 µM 85% | [4]; [18] 99% | [4]; at 50.0 µM 82.7% | [4]; at 100.0 µM 89% | [5]; at 33.0 µM 81% | [5]; [18] 99% | [5]; at 50.0 µM 84.5% | [5]; at 100.0 µM 91% | [6]; at 100.0 µM 93% | [8]; at 100.0 µM 82% | [10]; at 33.0 µM 79% | [10]; at 100.0 µM 91% | [11]; at 100.0 µM 89% | [12]; at 100.0 µM 83% | [13]; at 33.0 µM 73% | [13]; at 100.0 µM 86% | [14]; [18] 99% | [14]; at 50.0 µM 85.8% | [15]; at 33.0 µM 90% | [15]; at 100.0 µM 92%

CCc1nc2ccc(N=Nc3c(O)ccc4ccccc34)cc2[nH]1
active: [2]; at 100.0 µM 96% | [3]; at 100.0 µM 93% | [16]; at 100.0 µM 96% | [4]; at 50.0 µM 89% | [4]; at 100.0 µM 95% | [5]; at 50.0 µM 93.2% | [5]; at 100.0 µM 93% | [6]; at 100.0 µM 93% | [7]; at 50.0 µM 92.5% | [8]; at 100.0 µM 95% | [9]; at 50.0 µM 91.9% | [10]; [18] 92% | [10]; at 50.0 µM 92.2% | [10]; at 100.0 µM 95% | [11]; at 100.0 µM 96% | [12]; at 100.0 µM 95% | [13]; at 100.0 µM 95% | [14]; at 50.0 µM 90.1%
inactive: [2]; at 1.2 µM 14% | [2]; at 3.7 µM 10% | [2]; at 11.0 µM 19% | [2]; at 33.0 µM 30% | [3]; at 1.2 µM -5% | [3]; at 3.7 µM 4% | [3]; at 11.0 µM 23% | [3]; at 33.0 µM 63% | [16]; at 1.2 µM 0% | [16]; at 3.7 µM -10% | [16]; at 11.0 µM -6% | [16]; at 33.0 µM -2% | [4]; at 1.2 µM 6% | [4]; at 3.7 µM 6% | [4]; [17] -23% | [4]; at 11.0 µM 8% | [4]; at 33.0 µM 34% | [4]; [18] 25% | [5]; at 1.2 µM 0% | [5]; at 3.7 µM 7% | [5]; [17] -49% | [5]; at 11.0 µM 10% | [5]; at 33.0 µM 21% | [5]; [18] 65% | [6]; at 1.2 µM -15% | [6]; at 3.7 µM -29% | [6]; at 11.0 µM -20% | [6]; at 33.0 µM 32% | [7]; [17] -4% | [7]; [18] 21% | [8]; at 1.2 µM 2% | [8]; at 3.7 µM 1% | [8]; at 11.0 µM -5% | [8]; at 33.0 µM 9% | [9]; [17] 9% | [9]; [18] 41% | [10]; at 1.2 µM -3% | [10]; at 3.7 µM -11% | [10]; [17] -9% | [10]; at 11.0 µM -18% | [10]; at 33.0 µM 13% | [11]; at 1.2 µM -13% | [11]; at 3.7 µM 12% | [11]; at 11.0 µM -5% | [11]; at 33.0 µM 12% | [12]; at 1.2 µM -15% | [12]; at 3.7 µM -10% | [12]; at 11.0 µM -18% | [12]; at 33.0 µM 17% | [13]; at 1.2 µM 1% | [13]; at 3.7 µM 17% | [13]; at 11.0 µM 24% | [13]; at 33.0 µM 57% | [14]; [17] -22% | [14]; [18] 46%

CC(C)c1ccc(C2NC(=S)NC3=C2c2ccccc2C3=O)cc1 (stereo not drawn)
inactive: [2]; at 1.2 µM 16% | [2]; at 3.7 µM 6% | [2]; at 11.0 µM 18% | [2]; at 33.0 µM 17% | [2]; at 100.0 µM 17% | [3]; at 1.2 µM 23% | [3]; at 3.7 µM 21% | [3]; at 11.0 µM 16% | [3]; at 33.0 µM 15% | [3]; at 100.0 µM 3% | [16]; at 1.2 µM 3% | [16]; at 3.7 µM -4% | [16]; at 11.0 µM 7% | [16]; at 33.0 µM 19% | [16]; at 100.0 µM 50% | [4]; at 1.2 µM 24% | [4]; at 3.7 µM 24% | [4]; [17] 22% | [4]; at 11.0 µM 27% | [4]; at 33.0 µM 32% | [4]; [18] 31% | [4]; at 100.0 µM 54% | [5]; at 1.2 µM 17% | [5]; at 3.7 µM 11% | [5]; [17] -8% | [5]; at 11.0 µM -7% | [5]; at 33.0 µM 9% | [5]; [18] -11% | [5]; at 50.0 µM 64.1% | [5]; at 100.0 µM 28% | [6]; at 1.2 µM -8% | [6]; at 3.7 µM -14% | [6]; at 11.0 µM -18% | [6]; at 33.0 µM -20% | [6]; at 100.0 µM 11% | [7]; [17] 43% | [7]; [18] 24% | [8]; at 1.2 µM -9% | [8]; at 3.7 µM -5% | [8]; at 11.0 µM -5% | [8]; at 33.0 µM -8% | [8]; at 100.0 µM 18% | [9]; [17] -9% | [9]; [18] 26% | [9]; at 50.0 µM 66.8% | [10]; at 1.2 µM -3% | [10]; at 3.7 µM 4% | [10]; [17] -25% | [10]; at 11.0 µM 27% | [11]; at 1.2 µM 0% | [11]; at 3.7 µM 1% | [11]; at 11.0 µM 14% | [11]; at 33.0 µM 22% | [11]; at 100.0 µM 41%
active: [4]; at 50.0 µM 86.8% | [7]; at 50.0 µM 78% | [10]; at 33.0 µM 81% | [10]; [18] 87% | [10]; at 50.0 µM 89.7% | [10]; at 100.0 µM 88%
